From PubChem BioAssay AID485347 (National Center for Advancing Translational Sciences (NCATS), 2010)
The campaign covered roughly 340,000 compounds. About 1,200 (0.35%) were called active. Shown is part of a subset that was picked to be rich in actives. Values without a mark were called inactive.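 How the source made its calls: active means potentiation over 3 SD above the plate norm (cut at about 30% in these data); inactive means the rest.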

Target: D(2) dopamine receptor (Homo sapiens) (UniProt P14416)
Sequence (P14416 whole entry, looked up): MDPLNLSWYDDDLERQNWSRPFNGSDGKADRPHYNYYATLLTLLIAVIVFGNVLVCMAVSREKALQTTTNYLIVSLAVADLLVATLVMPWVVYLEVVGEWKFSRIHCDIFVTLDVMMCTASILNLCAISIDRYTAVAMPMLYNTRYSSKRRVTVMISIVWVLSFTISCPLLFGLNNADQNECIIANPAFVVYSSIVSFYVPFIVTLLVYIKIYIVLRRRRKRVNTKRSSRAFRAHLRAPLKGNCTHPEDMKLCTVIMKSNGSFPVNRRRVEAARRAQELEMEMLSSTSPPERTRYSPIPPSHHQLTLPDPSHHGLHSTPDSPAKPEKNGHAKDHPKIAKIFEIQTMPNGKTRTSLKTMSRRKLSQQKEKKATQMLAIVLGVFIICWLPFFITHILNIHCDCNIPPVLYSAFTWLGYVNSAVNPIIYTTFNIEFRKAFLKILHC
Test: HTS Assay for Positive Allosteric Modulators of the Human D2 Dopamine Receptor: Primary Screen for Potentiators; further: 0% is about no effect
Conditions: HEK293 T-REx D2, calcium flux, EC20 dopamine potentiation; at 10 µM; hits give high values
Description: NIH Chemical Genomics Center [NCGC] NIH Molecular Libraries Probe Centers Network [MLPCN] MLPCN Grant: NS064831-01 Assay Submitter (PI): David Sibley Dopamine receptors (DARs) are involved in the etiology and/or therapy of a number of neuropsychiatric and endocrine disorders. For instance, all receptor-based antiparkinsonian drugs work via stimulating the D2 DAR subtype whereas all FDA-approved antipsychotic agents are antagonists of this receptor. […] There are three different types of allosteric modulators that we are seeking, two of which will stimulate or augment receptor signaling, allosteric agonists and potentiators, while the third, allosteric antagonists, will attenuate receptor signaling. The present primary screening assay measures compound potentiation of an EC20 dopamine response by tracking calcium flux in a […], inducible Hek293 Trex D2 cell line.
Freshly passaged cells are plated in 1536 well black, clear bottom plates at a density of 4000 cells/well in 3 ul of complete media containing 1x tetracycline inducer. After an overnight incubation at 30 C in 5% CO2, cells are loaded with 2 ul of the no wash Calcium Assay Kit (ABD Bioquest) and incubated at room temperature for 30 to 90 minutes. A 10 cycle (1 second/cycle) baseline measurement is taken and then the FDSS online 1536 pintool delivers 23 nl of compound library (as well as dopamine controls) to the plate. The plate is measured for kinetically at 1 cycle/sec for 180 seconds and is considered to be the agonist portion of the assay (eg, compounds which activate a positive calcium response during this portion are flagged as potential agonists). Following the 180 second read, 1 ul of an EC20 of dopamine is delivered by an onboard pipette head. Measurements are taken kinetically for an additional 180 seconds.

| Compound | potentiation |
| --- | --- |
| Cc1cccc(Cn2cccc(C(=O)Nc3ccc4c(c3)OCCO4)c2=O)c1 | -8.38% |
| O=C(NCC(c1cccnc1)N1CCN(c2ccccc2)CC1)Oc1ccccc1 (stereo not given) | 43.6% (active) |
| Cc1ccc(NC(=O)N(Cc2ccc3c(c2)OCO3)C2CCN(Cc3ccccc3)CC2)cc1F | 2.88% |
| COc1ccccc1N1CCN(C(CNC(=O)Oc2ccccc2)c2cccnc2)CC1 (stereo not given) | -0.508% |
| COC(=O)C(c1ccccc1)N1CCCCCC1 (stereo not given) | 5.6% |
